Experiment [1] in a line: rapamycin-like changes in RPL19A-GFP expression – cell-based, S. cerevisiae, multiplex flow cytometry, primary screen (AID 1862; in the data active = percent of DMSO control GFP below about 86%;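 also: lower values mimic rapamycin by blocking the RPL19A rise seen in DMSO cells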). The conditions noted are these: S. cerevisiae RPL19A-GFP strain, flow cytometry fluorescence, 3 h; at 10 µM; stronger effect = lower value.
Experiment [2] can be described thus: TOR pathway GLN3 branch reporter MEP2-GFP changes – S. cerevisiae, multiplex flow cytometry, primary screen (AID 1867;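 active = GFP response, as percent of the DMSO control, above the screen-wide mean plus 3 SD, about 139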;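 also: median GFP channel fluorescence of barcode-gated MEP2-GFP cells measured by flow cytometry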). The following applies: S. cerevisiae MEP2-GFP strain, 3 h, at 10 µM, stronger effect = higher value, 100% means same as DMSO wells.
Experiment [3] in a line: TOR pathway RTG branch CIT2 reporter changes – S. cerevisiae, GFP fusion, multiplex flow cytometry, primary screen (AID 1870;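 active = percent response above a set limit, the screen-wide mean plus 3 SD, cut at about 130% in these data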;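 also: barcoded CIT2-GFP strain pooled with four other GFP strains with rapamycin as positive control; median GFP fluorescence per well over plate mean of DMSO wells so 100% = DMSO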). The conditions noted are these: S. cerevisiae CIT2-GFP expression, 3 h, at 10 µM, stronger effect = higher value.
Experiment [4] is described as follows: TOR pathway LAP4-GFP level changes – S. cerevisiae, multiplex flow cytometry, primary screen (AID 1873). The following applies: S. cerevisiae LAP4-GFP expression, 3 h, at 10 µM, stronger effect = higher value.
The nature of experiment [5]: yeast AGP1-GFP level changes, GLN3 branch – cell-based, multiplex flow cytometry, S. cerevisiae, primary screen (AID 1887;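 active = GFP signal above the screen-wide mean plus 3 SD, that is over about 124.5% of the solvent control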;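 also: AGP1-GFP fusion strain of S. cerevisiae within a five-strain barcoded multiplex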). The following applies: 3 h, at 10 µM, stronger effect = higher value.
A short description of experiment [6]: reduced mouse 2C T cell binding to pMHC/ICAM-1 vesicles – MLPCN validation set, flow cytometry, LFA-1/ICAM-1 modulator project, pilot screen (AID 2523;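 active = response below a set limit, under 55% cells CD8-positive and vesicle-bound, and CD8 cells' 90th-percentile brightness under 279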;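 as to vesicle binding response: mean PE anti-B7-1 fluorescence of CD8+ cells relative to row control; 100% = QL9-loaded vesicles with DMSO vehicle in the same plate row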). The conditions noted are these: 2C mouse CD8+ T cells, at 7 µM, stronger effect = lower value; double positive events: measured here: CD8+/vesicle+ event percentage.
Experiment [7] concerns the target Integrin beta-1 (Homo sapiens) + Integrin alpha-4 (Homo sapiens) (UniProt P13612+P05556). Put plainly: alpha4beta1 integrin LIBS antibody binding reduction – U937 cells, HUTS-21 mAb, flow cytometry, validation set, VLA-4 allosteric modulator project, pilot screen (AID 2674;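 active = inhibition above 50%, about 3 SD of the validation set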;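 also: antibody binding induced by the VLA-4 ligand LDV present at three times its Kd; 0% = LDV ligand with antibody and no compound and 100% = antibody without LDV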). The following applies: HUTS-21 LIBS mAb binding, at 6.7 µM, stronger effect = higher value, binding induced by LDV ligand.

Experiment [8] in a line: calorie-restriction mimetic ROS inhibitors, yeast – validation compound set, pilot screen (AID 2706;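 active = superoxide response below 65% of plate, a cut near 3 SD across the whole screen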;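 also: yeast exposed to compound for one week at 30 degrees C before staining; 100% = mean of all compound wells on the same plate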). The conditions noted are these: S. cerevisiae aging, superoxide DHE fluorescence; at 10 µM; stronger effect = lower value.
The target in experiment [9] is Beta-adrenergic receptor kinase 1 (Homo sapiens) (UniProt P25098). Put plainly: GRK2 binders displacing RNA aptamer, biochemical, validation, human GRK2, bead flow cytometry (AID 488806;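 active = aptamer binding inhibition above 30%, about 3 SD of noise from non-fluorescent compounds; inactive = inhibition at or below 30%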). The following applies: bead-bound GRK2, FAM-aptamer displacement, at 10 µM, stronger effect = higher value.
Experiment [10] has as its target Beta-2 adrenergic receptor (Homo sapiens) (UniProt P07550). Description: agonist-induced loss of surface beta2AR – cell-based, FAP fluorogen, flow cytometry, validation set, pilot screen (AID 504459;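 active = percent response above 42, roughly 3 SD of non-fluorescent test compounds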;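 also: agonist-driven loss of surface beta2AR via internalization measured by FAP dye flow cytometry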). The following applies: Am2.2-beta2AR cells, at 10 µM, stronger effect = higher value.
The target of experiment [11] is AP-2 complex subunit beta (Homo sapiens) (UniProt P63010). Put plainly: beta-arrestin/AP2 interaction blockers – biochemical, validation set, GST-AP2 beads, flow cytometry, pilot screen (AID 504541;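 active = inhibition above 54%, about 3 SD of non-fluorescent compounds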;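 also: AP2 carries R879A mutation and is captured from E. coli lysate; bead-bound FITC arrestin peptide fluorescence measuring arrestin peptide binding to AP2; 0% = DMSO wells and 100% = excess unlabeled arrestin peptide control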). The conditions noted are these: FITC arrestin peptide, at 10 µM, stronger effect = higher value, AP2 beta2 appendage fragment, R879A mutant.
A short description of experiment [12]: cytosolic pH regulators acting via V-ATPase – S. cerevisiae, pHLuorin, HTS validation (AID 504600; in the data active = response above about 15%;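 also: plate controls were DMSO for no effect and reference compound for full effect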). The conditions noted are these: V-ATPase proton transport, at 10 µM, stronger effect = higher value.
Experiment [13] has as its system anti-desmoglein-3 scFv antibody binding to human DSG3. Put plainly: blockers of pathogenic pemphigus antibody–desmoglein-3 binding – biochemical, validation compound set, bead-based, flow cytometry, pilot screen (AID 588368;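 active = binding below the plate cutoff, the plate median minus 3 SD, with a reading above zero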;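 also: signal is the median channel fluorescence of bead-bound GFP antibody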). The following applies: Protein G beads, DSG3-Fc, scFv-GFP binding, at 10 µM, stronger effect = lower value.
Experiment [14] in a line: Nile Red efflux blockade in pump-expressing yeast – validation compound set, multiplex, phenotypic, pilot screen (AID 588506;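 active = efflux inhibition above 0.42, the validation set average plus 4 SD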;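 also: Nile Red retained in cells so higher fluorescence means more efflux inhibition; 0 = negative control wells and 1 = enniatin B 25 µM full block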). The following applies: S. cerevisiae pump-expressing triplex, Nile Red efflux flow cytometry; at 10 µM; stronger effect = higher value; the pumps come from Candida albicans.
Experiment [15] deals with ATP-binding cassette sub-family B member 6 (Homo sapiens) (UniProt Q9NP58). Description: blockers of ABCB6-driven porphyrin uptake – K562-ABCB6 cells, flow cytometry, validation set, pilot screen (AID 588550;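 active = inhibition above the screen-wide mean plus 3 SD, about 51%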;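 also: 0% = DMSO wells and 100% = benzethonium chloride 70 µM positive control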). The conditions noted are these: K562-ABCB6 porphyrin accumulation, 1 h, at 10 µM, stronger effect = higher value.
The nature of experiment [16]: AML differentiation inducers, ER-HoxA9 marrow cells – cell-based, GFP/MAC1 double positive, flow cytometry, validation set, primary screen (AID 588685;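 active = differentiation response of at least 50%, scaled between solvent and reference control, from cells with both markers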;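 also: compound exposure lasts four days before antibody staining and flow analysis; 0% = DMSO wells and 100% = 5 µM fulvestrant positive control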). The following applies: stronger effect = higher value, normalized: vehicle 0, fulvestrant 100.

Each structure is given as a SMILES string. Results filed as inconclusive are left out. Calls of active or inactive are those of the source.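 The calls were made as follows, unless noted: active = GFP signal, as percent of the solvent control, above the screen mean plus 3 SD, about 149; inconclusive = no reading because the compound's own fluorescence upset strain identification; inactive = the rest.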

ATP-binding cassette sub-family B member 6 (Homo sapiens), sequence (Q9NP58 whole entry, looked up): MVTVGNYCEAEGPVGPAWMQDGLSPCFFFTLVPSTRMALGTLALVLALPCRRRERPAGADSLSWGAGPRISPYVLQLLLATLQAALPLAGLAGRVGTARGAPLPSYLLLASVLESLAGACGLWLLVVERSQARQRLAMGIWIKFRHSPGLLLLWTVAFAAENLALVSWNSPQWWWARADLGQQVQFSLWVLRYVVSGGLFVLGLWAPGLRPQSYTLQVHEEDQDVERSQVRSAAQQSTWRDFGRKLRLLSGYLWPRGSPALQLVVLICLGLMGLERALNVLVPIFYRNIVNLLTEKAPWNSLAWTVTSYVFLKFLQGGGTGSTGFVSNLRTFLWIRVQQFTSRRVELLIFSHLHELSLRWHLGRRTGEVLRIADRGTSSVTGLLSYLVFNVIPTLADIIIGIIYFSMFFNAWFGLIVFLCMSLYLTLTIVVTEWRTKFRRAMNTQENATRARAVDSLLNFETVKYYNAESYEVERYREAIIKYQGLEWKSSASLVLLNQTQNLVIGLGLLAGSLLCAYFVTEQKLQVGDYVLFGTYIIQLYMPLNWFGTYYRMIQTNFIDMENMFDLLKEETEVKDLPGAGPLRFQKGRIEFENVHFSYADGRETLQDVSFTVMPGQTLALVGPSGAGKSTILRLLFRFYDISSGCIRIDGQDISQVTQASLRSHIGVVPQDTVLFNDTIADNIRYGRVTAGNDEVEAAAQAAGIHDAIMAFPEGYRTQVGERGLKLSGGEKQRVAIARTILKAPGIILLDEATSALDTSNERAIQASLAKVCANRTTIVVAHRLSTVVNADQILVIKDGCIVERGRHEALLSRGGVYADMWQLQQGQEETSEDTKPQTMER
Beta-2 adrenergic receptor (Homo sapiens), sequence (P07550 whole entry, looked up): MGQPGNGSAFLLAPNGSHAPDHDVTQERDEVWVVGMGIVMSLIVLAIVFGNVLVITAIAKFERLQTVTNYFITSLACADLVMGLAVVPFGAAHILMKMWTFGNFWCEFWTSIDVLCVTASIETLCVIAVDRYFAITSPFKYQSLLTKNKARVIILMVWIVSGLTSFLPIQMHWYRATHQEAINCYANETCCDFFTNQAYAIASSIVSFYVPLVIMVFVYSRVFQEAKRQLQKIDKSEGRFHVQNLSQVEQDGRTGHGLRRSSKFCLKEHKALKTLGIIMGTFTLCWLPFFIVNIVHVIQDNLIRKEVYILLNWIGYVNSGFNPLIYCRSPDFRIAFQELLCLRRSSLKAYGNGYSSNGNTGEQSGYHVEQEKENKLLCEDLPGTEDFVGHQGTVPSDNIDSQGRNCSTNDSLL
Integrin beta-1 (Homo sapiens) + Integrin alpha-4 (Homo sapiens), sequence (P05556 whole entry, looked up): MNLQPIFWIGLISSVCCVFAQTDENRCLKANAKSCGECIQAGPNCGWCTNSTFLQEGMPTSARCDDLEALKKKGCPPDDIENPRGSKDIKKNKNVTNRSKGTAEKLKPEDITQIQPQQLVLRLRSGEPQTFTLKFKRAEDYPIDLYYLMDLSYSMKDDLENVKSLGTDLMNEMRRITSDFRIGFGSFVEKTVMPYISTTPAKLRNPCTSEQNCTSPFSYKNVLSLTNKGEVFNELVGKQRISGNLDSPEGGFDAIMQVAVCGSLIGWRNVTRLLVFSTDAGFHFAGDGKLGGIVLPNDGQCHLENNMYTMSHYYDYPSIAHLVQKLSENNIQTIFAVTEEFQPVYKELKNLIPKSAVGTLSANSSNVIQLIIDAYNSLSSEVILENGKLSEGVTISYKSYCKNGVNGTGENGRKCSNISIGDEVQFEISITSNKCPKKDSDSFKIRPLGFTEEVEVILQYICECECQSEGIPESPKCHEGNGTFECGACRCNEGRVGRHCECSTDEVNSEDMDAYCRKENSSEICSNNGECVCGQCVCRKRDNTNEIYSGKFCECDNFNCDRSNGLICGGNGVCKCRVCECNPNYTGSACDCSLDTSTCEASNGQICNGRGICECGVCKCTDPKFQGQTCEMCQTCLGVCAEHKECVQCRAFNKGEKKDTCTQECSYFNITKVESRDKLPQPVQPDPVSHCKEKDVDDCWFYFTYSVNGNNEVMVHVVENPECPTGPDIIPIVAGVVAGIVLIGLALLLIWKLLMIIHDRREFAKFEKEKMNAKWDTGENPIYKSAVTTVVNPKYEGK
Integrin beta-1 (Homo sapiens) + Integrin alpha-4 (Homo sapiens), sequence (P13612 whole entry, looked up): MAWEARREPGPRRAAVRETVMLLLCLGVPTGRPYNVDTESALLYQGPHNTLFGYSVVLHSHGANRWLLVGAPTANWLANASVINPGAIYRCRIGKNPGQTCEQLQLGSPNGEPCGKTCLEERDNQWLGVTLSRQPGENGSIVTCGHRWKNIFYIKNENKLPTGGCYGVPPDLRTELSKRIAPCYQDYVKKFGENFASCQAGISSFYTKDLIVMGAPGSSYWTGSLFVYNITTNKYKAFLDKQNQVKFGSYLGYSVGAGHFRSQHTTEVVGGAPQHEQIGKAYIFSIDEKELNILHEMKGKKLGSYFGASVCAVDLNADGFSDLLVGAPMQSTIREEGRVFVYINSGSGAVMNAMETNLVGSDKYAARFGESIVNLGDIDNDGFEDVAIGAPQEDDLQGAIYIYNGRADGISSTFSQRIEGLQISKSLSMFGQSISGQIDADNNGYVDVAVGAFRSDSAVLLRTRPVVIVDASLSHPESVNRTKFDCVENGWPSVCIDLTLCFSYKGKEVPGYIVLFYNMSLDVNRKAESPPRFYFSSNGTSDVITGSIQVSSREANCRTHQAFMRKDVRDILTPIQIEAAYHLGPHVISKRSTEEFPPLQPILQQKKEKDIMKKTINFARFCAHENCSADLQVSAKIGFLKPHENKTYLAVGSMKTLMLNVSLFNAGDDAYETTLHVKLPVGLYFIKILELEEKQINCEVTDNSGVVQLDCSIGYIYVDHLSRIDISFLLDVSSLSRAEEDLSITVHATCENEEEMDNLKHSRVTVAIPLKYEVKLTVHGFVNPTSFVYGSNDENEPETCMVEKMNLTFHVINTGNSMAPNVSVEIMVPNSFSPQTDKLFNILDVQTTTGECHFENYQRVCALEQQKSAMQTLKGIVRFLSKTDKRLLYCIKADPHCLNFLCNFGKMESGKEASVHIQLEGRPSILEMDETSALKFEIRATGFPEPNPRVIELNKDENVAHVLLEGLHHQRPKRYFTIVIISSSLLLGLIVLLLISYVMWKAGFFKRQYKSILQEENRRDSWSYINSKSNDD
AP-2 complex subunit beta (Homo sapiens), sequence (P63010 whole entry, looked up, the tested form may be a part, one chain of several): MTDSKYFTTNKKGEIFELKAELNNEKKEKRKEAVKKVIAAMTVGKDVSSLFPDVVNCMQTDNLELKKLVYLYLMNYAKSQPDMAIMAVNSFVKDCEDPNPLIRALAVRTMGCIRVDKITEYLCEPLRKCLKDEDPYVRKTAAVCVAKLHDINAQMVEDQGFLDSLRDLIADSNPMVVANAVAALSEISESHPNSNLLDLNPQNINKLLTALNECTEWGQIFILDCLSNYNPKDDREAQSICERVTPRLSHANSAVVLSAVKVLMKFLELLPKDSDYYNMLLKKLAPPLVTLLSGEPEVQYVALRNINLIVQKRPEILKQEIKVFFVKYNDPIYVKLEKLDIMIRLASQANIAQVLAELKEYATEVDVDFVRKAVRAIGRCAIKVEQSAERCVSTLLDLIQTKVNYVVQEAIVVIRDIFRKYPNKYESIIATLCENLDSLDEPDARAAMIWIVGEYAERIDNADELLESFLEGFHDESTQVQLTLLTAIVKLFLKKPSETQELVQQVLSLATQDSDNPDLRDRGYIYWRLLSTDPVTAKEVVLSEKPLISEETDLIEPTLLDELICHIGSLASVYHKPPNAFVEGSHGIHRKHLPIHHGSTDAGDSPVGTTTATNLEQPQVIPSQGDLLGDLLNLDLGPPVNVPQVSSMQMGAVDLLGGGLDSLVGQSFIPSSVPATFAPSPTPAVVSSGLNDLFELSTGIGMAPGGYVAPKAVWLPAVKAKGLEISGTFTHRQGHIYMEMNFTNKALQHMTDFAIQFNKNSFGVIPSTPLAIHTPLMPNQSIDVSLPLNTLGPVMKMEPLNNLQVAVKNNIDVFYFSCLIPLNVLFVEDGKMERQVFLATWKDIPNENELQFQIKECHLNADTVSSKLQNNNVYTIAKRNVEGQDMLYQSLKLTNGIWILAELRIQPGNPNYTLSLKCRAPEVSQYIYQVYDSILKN
Beta-adrenergic receptor kinase 1 (Homo sapiens), sequence (P25098 whole entry, looked up): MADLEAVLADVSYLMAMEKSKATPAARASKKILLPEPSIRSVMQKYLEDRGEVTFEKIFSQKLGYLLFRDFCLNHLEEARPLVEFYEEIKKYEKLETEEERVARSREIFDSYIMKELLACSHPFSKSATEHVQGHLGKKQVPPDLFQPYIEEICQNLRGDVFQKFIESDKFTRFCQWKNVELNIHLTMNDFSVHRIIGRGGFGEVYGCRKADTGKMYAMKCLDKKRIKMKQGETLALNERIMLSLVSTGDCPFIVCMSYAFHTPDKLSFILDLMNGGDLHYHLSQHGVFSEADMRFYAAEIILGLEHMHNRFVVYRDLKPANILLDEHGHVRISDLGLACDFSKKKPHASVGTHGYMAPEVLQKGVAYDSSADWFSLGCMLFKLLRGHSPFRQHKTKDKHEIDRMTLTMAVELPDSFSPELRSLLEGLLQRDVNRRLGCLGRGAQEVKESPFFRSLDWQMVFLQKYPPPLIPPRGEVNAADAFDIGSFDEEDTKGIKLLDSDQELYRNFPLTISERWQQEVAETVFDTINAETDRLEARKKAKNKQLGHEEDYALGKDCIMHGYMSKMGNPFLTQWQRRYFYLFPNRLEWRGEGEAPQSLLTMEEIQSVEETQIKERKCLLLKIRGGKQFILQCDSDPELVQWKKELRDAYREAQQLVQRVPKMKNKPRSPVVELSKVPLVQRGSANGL

Take `COc1ccc(-c2c[n+](CC(=O)OC3CC(C)CCC3C(C)C)c3n2CCC3)cc1` (stereo not given): the percent of DMSO control GFP in [1] was 99.5% (inactive). The figures for the GFP response vs DMSO in experiment [2] and in experiment [4] were 105% (inactive) and 97% (inactive), respectively. Moreover, in [3], the percent response of DMSO control was 102% (inactive). Further, in experiment [5], the GFP response, % of DMSO was 98.6% (inactive). In [6], this molecule displayed a double positive events of 57.8%. Besides, the vesicle binding response in [6] is 42.8% (inactive). Also, the inhibition is 5.61% (inactive) in [7], -5.29% (inactive) in experiment [11] and 6% (inactive) in [15]. In addition, in [8], the superoxide response (% of plate) is 97.3% (inactive). In addition, in experiment [9], the aptamer binding inhibition is -6% (inactive). Moreover, the response in [10] was -0.25% (inactive); in experiment [12] it was 8.78% (inactive). Further, the binding (% of control) in experiment [13] is 108% (inactive). Also, the efflux inhibition (fraction of control) in experiment [14] was 0.28 (inactive). For the same molecule, the differentiation response in experiment [16] is -3.11% (inactive).

For `C/C(CCc1oc2ccc(Cl)cc2c1-c1ccc(C)o1)=N\O`, the percent of DMSO control GFP in experiment [1] was 101% (inactive). Further, the GFP response vs DMSO in experiment [2] is 103% (inactive); in [4], 125% (inactive). The percent response of DMSO control in experiment [3] is 103% (inactive). Besides, the GFP response, % of DMSO in experiment [5] was 102% (inactive). In [6], this molecule displayed a double positive events of 63.1%. For the same molecule, the vesicle binding response in [6] is 157% (inactive). Also, the results for the inhibition in experiment [7], in experiment [11] and in [15] were -16.4% (inactive), 4.9% (inactive) and -3% (inactive), respectively. Besides, in experiment [8], the superoxide response (% of plate) was 107% (inactive). Besides, in experiment [9], the aptamer binding inhibition was 0% (inactive). The values for the response in experiment [10] and in [12] were -13% (inactive) and 6.85% (inactive), respectively. For the same molecule, the binding (% of control) in experiment [13] is 111% (inactive). In experiment [14], the efflux inhibition (fraction of control) was 0 (inactive). Moreover, the differentiation response in experiment [16] is 9.79% (inactive).

Turning to `Cc1ccccc1C(=O)Nc1ccccc1C(=O)NCC(C)C`, in experiment [1], the percent of DMSO control GFP was 100% (inactive). For the same molecule, the GFP response vs DMSO is 107% (inactive) in experiment [2] and 118% (inactive) in experiment [4]. For the same molecule, in [3], the percent response of DMSO control is 104% (inactive). Moreover, in experiment [5], the GFP response, % of DMSO was 108% (inactive). The molecule also had a double positive events in experiment [6] of 63.7%. The vesicle binding response in experiment [6] was 208% (inactive). Also, the inhibition was 7.4% (inactive) in experiment [7], 35.6% (inactive) in experiment [11] and -1% (inactive) in experiment [15]. For the same molecule, the superoxide response (% of plate) in experiment [8] is 118% (inactive). Besides, the aptamer binding inhibition in experiment [9] was 3% (inactive). Moreover, the response is -22.2% (inactive) in experiment [10] and -2.23% (inactive) in experiment [12]. In experiment [13], the binding (% of control) was 99.9% (inactive). Moreover, the efflux inhibition (fraction of control) in experiment [14] was 0 (inactive). In addition, the differentiation response in experiment [16] is 2.89% (inactive).

For the molecule `CN1C2CCC1CC(OC(c1ccccc1)c1ccccc1)C2` (stereo not given), in [1], the percent of DMSO control GFP is 101% (inactive). Moreover, the GFP response vs DMSO in experiment [2] is 96.2% (inactive); in experiment [4], 99.9% (inactive). In addition, in experiment [3], the percent response of DMSO control was 108% (inactive). Further, in experiment [5], the GFP response, % of DMSO is 98% (inactive). This molecule gave a double positive events in experiment [6] of 64.3%. In addition, the vesicle binding response in [6] is 247% (inactive). For the same molecule, the figures for the inhibition in experiment [7], in experiment [11] and in experiment [15] were 19.3% (inactive), -19% (inactive) and -11% (inactive), respectively. Besides, the superoxide response (% of plate) in [8] was 93% (inactive). For the same molecule, the aptamer binding inhibition in [9] was -8% (inactive). Also, the response is 8.88% (inactive) in [10] and 1.18% (inactive) in experiment [12]. The binding (% of control) in experiment [13] was 98.4% (inactive). For the same molecule, the efflux inhibition (fraction of control) in [14] is -0.1 (inactive). The differentiation response in experiment [16] is 26.6% (inactive).

Turning to `CC(=O)N1CCN(c2ccc(OC[C@H]3CO[C@](Cn4ccnc4)(c4ccc(Cl)cc4Cl)O3)cc2)CC1`, the percent of DMSO control GFP in [1] was 105% (inactive). In addition, the GFP response vs DMSO in experiment [2] is 108% (inactive); in experiment [4] it was 109% (inactive). Moreover, the percent response of DMSO control in experiment [3] is 111% (inactive). The GFP response, % of DMSO in [5] is 111% (inactive). This molecule also registered a double positive events in experiment [6] of 63.3%. Further, the vesicle binding response in [6] was 188% (inactive). In addition, the inhibition in experiment [7] is 4.27% (inactive); in experiment [11] it was 6.3% (inactive); in experiment [15], -9% (inactive). The superoxide response (% of plate) in experiment [8] is 100% (inactive). Also, the aptamer binding inhibition in experiment [9] was -2% (inactive). In addition, the response in [10] was 0.01% (inactive); in [12], -2.33% (inactive). Further, the binding (% of control) in [13] was 98.1% (inactive). In experiment [14], the efflux inhibition (fraction of control) is 0.59 (active). Further, the differentiation response in experiment [16] was -10.4% (inactive).

Values taken from PubChem BioAssay.
